In PubChem BioAssay (Tox21) one finds Potency and outcome data, which are given here for eight compounds.

“And” between values parts separate entries of the source, which are not always exact repeats. Identical values can stand only once. Records with an inconclusive call do not appear. The source holds several records for some structures; these can differ, active in one and inactive in another. The source made the active and inactive calls. Unless noted, calls come from the whole dose curve; as a rule, active = well fitted curve in the direction sought with a large enough effect in the repeat runs; inconclusive = weak or mixed curves; inactive = no such curve, though single readings can be large; an effect the other way counts as inactive or inconclusive.

A short description of assay [1]: qHTS assay to identify small molecule agonists of the vitamin D receptor (VDR) signaling pathway - cell viability counter screen (AID 743224). Note: nearly all actives have a fitted effect of over 50% in size. Note: potency is the fitted concentration of half-maximal effect. Summed up:
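Compounds were pin-transferred onto VDR-bla cells plated 4 h earlier; following 16 h incubation at 37C, cell viability was quantified by CellTiter-Glo luminescence after 30 min at room temperature.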

The nature of assay [2]: qHTS assay to identify small molecule antagonists of the vitamin D receptor (VDR) signaling pathway - cell viability counter screen (AID 743225). Note: nearly all actives have a fitted effect of over 50% in size. Note: potency is the fitted concentration of half-maximal effect. Summed up: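 VDR-bla HEK 293T cells, 4 h pre-incubation at 37C, then compound plus 1-alpha,25-dihydroxyvitamin D3 (3 nM final) for 16 h. After the beta-lactamase FRET read, CellTiter-Glo was added to the same wells; luminescence after 30 min at room temperature.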
A general note: In qHTS, concentration-response curves come from the screen itself.

Assay [3] can be described thus: qHTS assay to identify small molecule agonists of the NFkB signaling pathway - cell viability counter screen (AID 1159515; calls by dose curve; note: nearly all actives have a fitted effect of over 55% in size; note: potency is the fitted concentration of half-maximal effect). An outline of the steps:
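Parallel cytotoxicity counter screen in ME-180 cells carrying an NFkB-response-element beta-lactamase reporter, 2,000 cells/well. Compound exposure lasted 5 hr at 37 C, 5% CO2. Cell viability was quantified by CellTiter-Glo luminescence.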

Assay [4] in a line: qHTS assay to identify small molecule agonists of the endoplasmic reticulum stress response signaling pathway (AID 1159516; active = well fitted activation curve with a large enough effect in the signal ratio in the repeat runs, not every such curve was filed as active; the % refers to the signal ratio). An outline of the steps:
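Using a HeLa line with an ESRE-driven beta-lactamase gene, agonist activity was measured by FRET substrate fluorescence (460 and 530 nm emission) after cells were treated with compounds for 5 hr at 37 C and 5% CO2.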

The nature of assay [5]: qHTS assay to identify small molecule agonists of the endoplasmic reticulum stress response signaling pathway - cell viability counter screen (AID 1159517; calls by dose curve; note: nearly all actives have a fitted effect of over 50% in size; note: potency is the fitted concentration of half-maximal effect). An outline of the steps: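 After overnight attachment, ESRE-bla HeLa cells were treated with Tox21 library compounds for 5 hr. CellTiter-Glo luminescence, read 30 min post-addition at room temperature, reported viability.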

Assay [6] is described as follows: qHTS assay to identify small molecule antagonists of the retinoid-related orphan receptor gamma (ROR-gamma) signaling pathway - cell viability counter screen (AID 1159520). Note: nearly all actives have a fitted effect of over 50% in size. Note: potency is the fitted concentration of half-maximal effect. Summed up: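 Cytotoxicity was read from cellular ATP (CellTiter-Glo luminescence) after 16 hr at 37 C with 1 uM doxycycline induction. The inducer was added 2 hr after compound transfer to Tet-on ROR gamma CHO cells.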

Assay [7] has as its target Retinoic acid receptor RXR-alpha (Homo sapiens) (UniProt P19793). Description: qHTS assay to identify small molecule agonists of the RXR signaling pathway (AID 1159527; calls by dose curve; note: nearly all actives have a fitted effect of over 35% in size). Summed up: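 GeneBLAzer RXR-alpha-UAS-bla HEK 293T cells in medium with 2% charcoal-stripped FBS, pre-incubated 5 hr at 37 C, then exposed to compounds 16 hr. Beta-lactamase reporter read by FRET substrate, 2 hr room temperature, 460/530 nm emission.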

A short description of assay [8]: qHTS assay to identify small molecule agonists of the RXR signaling pathway - cell viability counter screen (AID 1159529). Note: nearly all actives have a fitted effect of over 50% in size. Note: potency is the fitted concentration of half-maximal effect. An outline of the steps:
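RXR-alpha-UAS-bla HEK 293T cells in medium with 2% charcoal-stripped FBS were preincubated 5 hr, then exposed to compounds for 16 hr at 37 C. Viability was read as CellTiter-Glo luminescence after 30 min at room temperature.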

Assay [9] in a line: qHTS assay to identify small molecule antagonists of the retinoid acid receptor (RAR) signaling pathway - cell viability counter screen (AID 1159551). Note: nearly all actives have a fitted effect of over 35% in size. Summed up: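 ATP-based viability, C3RL4 cells, 6 h at 37 C with 1 uM final retinol co-added after compound; luminescence read 30 min post CellTiter-Glo, RT.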
The nature of assay [10]: qHTS assay to identify small molecule antagonists of the retinoic acid receptor (RAR) signaling pathway (AID 1159552; note: nearly all actives have a fitted effect of over 50% in size; note: potency is the fitted concentration of half-maximal effect). An outline of the steps: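 RARE-luc C3RL4 cells; cpds + 1 uM (final) retinol, 6 hr, 37 C/5% CO2; luciferase reagent, 30 min RT, luminescence readout. Inhibitors of retinol-driven signal scored.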
Assay [11] is described as follows: qHTS assay to identify small molecule agonists of the retinoic acid receptor (RAR) signaling pathway (AID 1159553). An outline of the steps: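 Quantitative high-throughput format: the Tox21 10K library was tested on C3RL4 RARE-luciferase cells for 6 hr at 37 C and 5% CO2, with luminescence measured after a 30 min room-temperature reagent step.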
Assay [12] is described as follows: qHTS assay to identify small molecule antagonists of the estrogen related receptor (ERR) signaling pathway from Tox21 library - cell viability counter screen (AID 1224834). Note: nearly all actives have a fitted effect of over 30% in size. Note: potency is the fitted concentration of half-maximal effect. Summed up:
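Compounds in DMSO were pinned onto ERR cells that had been incubated for 6 h, and the plates were held at 37 C for 17.5 h. CellTiter-Fluor reagent was then added and fluorescence was measured after 30 min.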

Assay [13] concerns the target Luciferin 4-monooxygenase (Photinus pyralis) (UniProt P08659). Description: qHTS assay to identify small molecule inhibitors of firefly luciferase (AID 1224835). Note: series mostly up to about 120 µM; nearly all actives have a fitted effect of over 25% in size. An outline of the steps:
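Inhibition of purified Photinus luciferase is measured by luminescence. Substrate levels (D-luciferin, ATP) sit at their KM values. Each compound is tested in a concentration series.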

Assay [14] is described as follows: qHTS assay to identify small molecule agonists of the AP-1 signaling pathway - cell viability counter screen (AID 1159525; calls by dose curve; note: nearly all actives have a fitted effect of over 55% in size; note: potency is the fitted concentration of half-maximal effect). An outline of the steps: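 Intracellular ATP by Cell Titer Glo luminescence (30 min, RT) in the same ME-180 AP-1-bla wells after the 5 h compound exposure at 37 °C. Normalised to tetra n-octyl ammonium bromide and DMSO controls.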
The nature of assay [15]: qHTS assay to identify small molecule agonists of the AP-1 signaling pathway (AID 1159526; calls by dose curve).
Assay [16] concerns the target Nuclear receptor ROR-gamma (Homo sapiens) (UniProt P51449). The assay can be described thus: qHTS assay to identify small molecule antagonists of the retinoid-related orphan receptor gamma (ROR-gamma) signaling pathway (AID 1159521). An outline of the steps:
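Tet-on RORγ CHO cells carrying a ROR response element–luciferase reporter were pretreated with compounds for 2 h, then induced with 1 uM (final) doxycycline hyclate for 16 h at 37 C. Antagonism was read as decreased ONE-Glo luminescence.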

Luciferin 4-monooxygenase (Photinus pyralis), sequence (P08659 whole entry, looked up): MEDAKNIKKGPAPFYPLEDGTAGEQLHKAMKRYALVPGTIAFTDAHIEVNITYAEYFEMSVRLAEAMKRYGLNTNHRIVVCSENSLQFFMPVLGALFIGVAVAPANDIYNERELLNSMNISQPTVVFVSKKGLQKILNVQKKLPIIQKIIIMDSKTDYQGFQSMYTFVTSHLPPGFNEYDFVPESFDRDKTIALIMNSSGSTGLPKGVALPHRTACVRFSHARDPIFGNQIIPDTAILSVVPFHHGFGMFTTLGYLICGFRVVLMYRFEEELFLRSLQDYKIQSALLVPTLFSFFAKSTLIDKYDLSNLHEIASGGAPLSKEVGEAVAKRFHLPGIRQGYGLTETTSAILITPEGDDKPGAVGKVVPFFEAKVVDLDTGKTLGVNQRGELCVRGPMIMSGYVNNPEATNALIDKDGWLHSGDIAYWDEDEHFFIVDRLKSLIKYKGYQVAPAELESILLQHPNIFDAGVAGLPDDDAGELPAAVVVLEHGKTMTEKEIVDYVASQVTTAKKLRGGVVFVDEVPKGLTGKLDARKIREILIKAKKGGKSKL
Retinoic acid receptor RXR-alpha (Homo sapiens), sequence (P19793 whole entry, looked up): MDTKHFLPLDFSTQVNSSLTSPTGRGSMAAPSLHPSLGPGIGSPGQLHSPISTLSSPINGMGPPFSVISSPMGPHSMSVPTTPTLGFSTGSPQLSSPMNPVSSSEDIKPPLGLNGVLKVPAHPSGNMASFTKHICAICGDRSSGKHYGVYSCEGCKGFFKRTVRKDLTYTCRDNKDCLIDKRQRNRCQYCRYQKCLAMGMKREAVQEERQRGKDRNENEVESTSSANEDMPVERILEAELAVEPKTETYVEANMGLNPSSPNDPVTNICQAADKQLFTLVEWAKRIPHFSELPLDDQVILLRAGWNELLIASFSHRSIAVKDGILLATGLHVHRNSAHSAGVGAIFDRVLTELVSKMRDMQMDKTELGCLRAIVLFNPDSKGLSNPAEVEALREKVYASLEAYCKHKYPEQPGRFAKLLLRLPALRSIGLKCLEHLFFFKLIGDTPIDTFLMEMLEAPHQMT

For the compound `O=C1Nc2ccccc2C1(c1ccc(O)cc1)c1ccc(O)cc1`, the Potency result in assay [1], in assay [2], in assay [5], in assay [6], in assay [7] and in [8] was “inactive” in each case. Also, the Potency result in [9], in assay [11] and in [13] was “inactive” in each case. The Potency in assay [3] was 0.174 µM (active); in assay [10], 61.1 µM (active); in assay [12], 43.3 µM (active). Moreover, the outcome in assay [4] was inactive.

For `CC(=O)CC(=O)Nc1ccc2[nH]c(=O)[nH]c2c1`, the Potency result in assay [1], in assay [2], in assay [3], in assay [5], in [6] and in [14] was “inactive” throughout. The Potency result in assay [15], in assay [7], in assay [8], in [9], in assay [10] and in assay [11] was “inactive” throughout. For the same compound, the Potency result in assay [12] was “inactive”. Further, the outcome in assay [4] was inactive.

Take `CC1=CC(=O)c2ccccc2C1=O`: the Potency in assay [1] was 17.4 µM (active) and 11.9 µM (active); in [2], 17.4 µM (active) and 21.3 µM (active); in [3] it was 24.5 µM (active); in assay [5], 43.6 µM (active); in [6], 15.4 µM (active) and 29.8 µM (active); in [14] it was 17.4 µM (active). The Potency in [8] is 24.5 µM (active) and 21.3 µM (active); in [10], 30.6 µM (active); in [12] it was 61.1 µM (active) and inactive. Further, the outcome in assay [4] was inactive. Also, the Potency result in assay [11] is “inactive”.

Consider `CCOC(=O)C(C)C(C)=O` (configuration not stated), for which the Potency result in assay [2], in [3], in [5], in [16], in [14] and in assay [15] was “inactive” in each case. Also, the Potency result in assay [7], in assay [8], in assay [10], in [11], in assay [12] and in [13] was “inactive” in each case. Further, the compound was classed as inactive in assay [4].

In the case of `CC(C)(O)CCC(C)(C)O`, the Potency result in assay [1], in assay [2], in assay [3], in assay [5], in assay [16] and in assay [14] was “inactive” in each case. For the same compound, the Potency result in assay [15], in assay [7], in assay [8], in assay [10], in assay [11] and in assay [12] was “inactive” each time. Also, the Potency entry in assay [13] was “inactive”. Also, the result in assay [4] was inactive.

Regarding `CCN(CC)C(=O)Nc1ccc(OCC(O)CNC(C)(C)C)c(C(C)=O)c1` (configuration not stated), the Potency entry in assay [1], in [2], in [3], in [5], in [6] and in assay [16] was “inactive” in each case. For the same compound, the Potency entry in assay [14], in [15], in assay [7], in [8], in assay [10] and in assay [11] was “inactive” each time. Also, the Potency result in assay [12] and in [13] was “inactive” in each case. The call in assay [4] was inactive.

Regarding `O=C(O)CCc1ccccc1`, the Potency entry in assay [2], in [3], in assay [5], in [6], in assay [16] and in assay [14] was “inactive” in each case. The Potency result in [15], in assay [7], in assay [8], in assay [10], in [11] and in assay [12] was “inactive” each time. Further, the Potency result in assay [13] is “inactive”. The outcome in assay [4] was inactive.

As for `COc1nc(C)nc(Cl)c1NC1=NCCN1`, the Potency entry in assay [2], in assay [3], in assay [5], in assay [6], in assay [16] and in assay [14] was “inactive” throughout. For the same compound, the Potency result in assay [15], in assay [7], in assay [8], in assay [10], in assay [11] and in assay [12] was “inactive” in each case. Also, in [4], the compound was called inactive.
